# High-throughput results from PubChem.
# TEAD-YAP inh: TEAD-YAP interaction inhibition. HEK-TIYL cells, TEAD-Gal4/YAP UAS-luciferase luminescence. inhibition, % at 9.12 µM. 640,000 tested, 1.4% active. AID 1259422; in the data active = inhibition above about 32%
# MITF primary: human MITF inhibition, primary screen | O75030 | AlphaScreen MITF homodimerization, bead proximity signal | inhibition, % at 2.6 µM | 650,000 tested, 0.91% active; in the data active = inhibition above about 50%
# Target sequence (O75030 whole entry, looked up): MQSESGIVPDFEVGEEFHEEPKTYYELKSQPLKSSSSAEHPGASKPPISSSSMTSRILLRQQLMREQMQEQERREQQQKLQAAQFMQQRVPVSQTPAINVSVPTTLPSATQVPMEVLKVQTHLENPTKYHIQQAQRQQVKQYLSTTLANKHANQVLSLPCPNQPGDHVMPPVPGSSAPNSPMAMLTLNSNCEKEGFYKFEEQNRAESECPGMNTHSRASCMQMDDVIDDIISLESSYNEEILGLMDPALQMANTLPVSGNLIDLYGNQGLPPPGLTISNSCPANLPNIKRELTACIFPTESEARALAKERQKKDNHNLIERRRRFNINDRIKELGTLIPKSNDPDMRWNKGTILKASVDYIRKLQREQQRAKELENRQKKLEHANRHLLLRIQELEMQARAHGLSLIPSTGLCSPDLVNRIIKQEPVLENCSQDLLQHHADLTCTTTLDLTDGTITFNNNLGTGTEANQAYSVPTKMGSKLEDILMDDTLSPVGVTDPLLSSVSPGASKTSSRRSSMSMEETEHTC
# GPR151 ag: human GPR151 activation. Q8TDV0. PathHunter beta-arrestin GPR151 cells, luminescence. activation, % at 11.2 µM. 650,000 tested, 1% active; in the data active = activation above about 4.9%
# FBW7 activator: human FBW7 E3 ligase activation, primary screen; 650,000 tested, 0.13% active; normalized activity (activation), % at 26.1 µM; Q969H0; AlphaScreen FBW7–phospho-cyclin E peptide binding, activator screen; in the data active = normalized activity above about 1.9%;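 note: purified mutant Fbw7 with reduced substrate affinity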
# Numbers stand for hits; - = inactive; . = no result given. Compounds with a hit are over-represented: about 3.4% of the library has one in this group of screens.
SMILES,TEAD-YAP inh,MITF primary,GPR151 ag,FBW7 activator
O=C(N/N=C\c1ccc(O)cc1O)c1cnccn1,-,79,-,-
COc1ccc(/C=C/c2nn3c(Cn4cnc5ccccc54)nnc3s2)cc1,38.5,-,-,-
Cc1cccc(-c2nc(CS(=O)CC(=O)NC(C)C)c(C)o2)c1 (configuration not stated),-,-,-,-
COc1ccc(OC)c(/C=C2/SC(=Nc3ccc(C)cc3)NC2=O)c1,51,-,-,-
Oc1ccc(CN2CCN(c3ccccc3F)CC2)c2cccnc12,-,-,-,-
OCCN1CCN(c2ncnc3ccc(Br)cc23)CC1,38.7,-,-,-
Cc1cc2nc3c(=O)[nH]c(=O)[nH]c3nc2c([N+](=O)[O-])c1N,-,68,-,-
CCc1cc2c(=O)c(-c3ccc4c(c3)OCO4)coc2cc1OC(C)=O,-,-,-,-
O=C(CC(NCc1ccccc1)C(=O)O)Nc1cccc(Cl)c1Cl (configuration not stated),-,-,-,-
COc1cccc(C(=O)COc2ccccc2N2C(=O)C3C4CCC(C4)C3C2=O)c1 (configuration not stated),-,-,-,-
CCOC(=O)c1sc(=S)n(C)c1N,-,-,-,-
CCn1c(=N)n(CC(=O)c2ccc(C)cc2)c2ccccc21,-,-,-,-
O=C(OCC(=O)c1c[nH]c2ccccc12)c1cccc(S(=O)(=O)N2CCOCC2)c1,-,-,-,-
COc1ccc(C(=O)Nc2ccc(-c3csc(C)n3)cc2)c(OC)c1,-,-,-,-
CCCCOC(=O)CSc1ncnc2sc(C)c(C)c12,-,-,-,-
Cc1ccc(N(CC(=O)Nc2ccc(OCc3ccccc3)cc2)S(C)(=O)=O)cc1,-,-,-,-
O=c1c(-c2ccc3c(c2)OCCCO3)coc2cc(O)ccc12,75,-,-,-
Ic1ccc(Nc2nc(NCCN3CCOCC3)nc(N3CCCC3)n2)cc1,-,-,-,-
COC(=O)c1ccc(C2Nc3ccc(C(=O)O)cc3C3C=CCC32)cc1 (configuration not stated),-,74.6,-,-
Cc1csc(NC(=O)c2sc3nc(C)c4c(c3c2N)CCCC4)n1,94,-,-,-
Cc1ccc(C(=O)Nc2nc(Cl)c(C#N)s2)cc1,71,-,-,-
O=C(O)c1cc(-c2ccco2)nc2cc3ccccc3cc12,-,-,-,-
O=C(O)c1cccc(NC(=O)c2ccc(Oc3ccccc3)cc2)c1,93.2,-,-,-
COc1ccccc1C(NC(=O)C(C)C)c1ccc2cccnc2c1O (configuration not stated),72.8,-,-,-
COc1cccc(C(=O)Nn2c(=S)[nH]c3ccccc3c2=O)c1,40,-,-,-
SMILES,TEAD-YAP inh,MITF primary,GPR151 ag,FBW7 activator
N#CC(C#N)=C(N)/C(C#N)=C/c1ccc(-c2cc(C(=O)O)cc(C(=O)O)c2)o1,-,63,-,-
CCOC(=O)N1CCc2c(sc(N)c2C(=O)Nc2ccccc2OCC)C1,32.1,-,-,-
CC(C)Nc1cc(NCCO)c2noc3c2c1C(=O)c1ccccc1-3,37,-,-,-
C=CCOC(=O)C1=C(C)NC(=O)NC1c1ccc(OCCC)cc1 (configuration not stated),55,-,-,-
CC(C)n1cnc2c(NCc3nc4ccccc4[nH]3)nc(-c3ccc(C(=O)N4CCN(C)CC4)cc3)nc21,65.4,-,-,-
COc1cc(C(=O)NC2CCCC2)cc(OC)c1OC,-,-,-,-
CCCCOc1ccc2c(c1)C(=O)c1cc(OCCCC)ccc1-2,-,-,-,-
CCC(C)c1ccccc1OCCN1CCNCC1 (configuration not stated),-,-,-,-
COC(=O)CSc1nnc(-c2ccc(C)cc2)o1,-,-,-,-
O=C(Oc1cccc(NC(=O)c2ccccc2Cl)c1)c1cccc(S(=O)(=O)N2CCCCC2)c1,54.1,-,-,-
COc1ccc(C(=O)CN2Cc3ccccc3C2=N)cc1OC,-,-,-,-
O=C(O)CCN1C(=O)/C(=C/c2ccc([N+](=O)[O-])o2)SC1=S,-,56.3,-,-
CCCCNc1nc2c(c(=O)n(C)c(=O)n2C)n1Cc1cccc(Br)c1,-,-,-,-
c1ccc(Nc2nc(Nc3ccc4ncccc4c3)nc3c2ncn3-c2ccccc2)cc1,42,-,-,-
COc1ccc(C(=O)N/N=C(\C)c2ccc(C#N)cc2)cc1OC,41.1,-,-,-
CC(C)n1cnc2c(NC3CCN(Cc4ccccc4)CC3)nc(-c3ccc(C(N)=O)cc3)nc21,92.0,-,-,-
COc1ccc(NC(=O)C(C)Oc2ccc3oc(=O)cc(C)c3c2)cc1 (configuration not stated),-,-,-,-
CCOC(=O)C1=C(C)N=c2s/c(=C\c3ccc(OCc4ccccc4Cl)c(OCC)c3)c(=O)n2C1c1ccc(OC)c(OC)c1 (configuration not stated),-,-,-,-
CN(C)c1ccc(Nc2nc(-c3ccccc3)cs2)cc1,43.1,-,-,-
Cc1ncn(-c2ccc(Nc3nccc(-c4cccc(S(C)(=O)=O)c4)n3)cc2)n1,47.2,-,-,-
CC1Oc2ccccc2N(CC(=O)N(C(C)C)C(C)C)C1=O (configuration not stated),51,-,-,-
CCOC(=O)C1=C(Cc2ccc(OC)cc2)C(=O)c2ccccc2C1=O,46,-,-,-
Cc1ccc(-c2csc(NC(=O)C(C(C)C)N3C(=O)c4ccccc4C3=O)n2)cc1 (configuration not stated),-,-,-,-
Cc1ccc(Cl)cc1N1CCN(C(=O)c2ccc3c(c2)NC(=O)CS3)CC1,60.2,-,-,-
COc1ccccc1C(NC(C)=O)c1ccc2cccnc2c1O (configuration not stated),33.2,57.0,-,-
SMILES,TEAD-YAP inh,MITF primary,GPR151 ag,FBW7 activator
CC(C)(C)Nc1ncnc2c1cnn2-c1ccccc1,44.6,-,-,-
COc1ccc2c(c1)C1NC(=S)NC(C)(O2)C1C(=O)Nc1ccc(C)cc1C (configuration not stated),-,-,-,-
Cc1ccc(N2C(=O)C3C4C=CC(C5CC45)C3C2=O)cc1Cl (configuration not stated),-,-,-,-
COc1ccc(-c2nc(CSCC(=O)O)c(C)o2)cc1,82.4,-,-,-
CCOC(=O)Nc1nc2ccc(OCC)cc2s1,-,-,-,-
COc1ccc(N(CC(=O)Nc2ccc(C)c(F)c2)S(=O)(=O)c2c(C)n[nH]c2C)cc1,-,-,-,-
S=c1nc2[nH]c3ccc(Cl)cc3c2n[nH]1,-,-,-,-
O=C1CC(c2cccc([N+](=O)[O-])c2)c2c(ccc3ccccc23)N1 (configuration not stated),60.6,-,-,-
COc1ccc(NC(=O)c2cc([N+](=O)[O-])ccc2O)cc1,86,-,-,-
COc1ccc(-c2nnc3n2N=C(c2ccccc2)CS3)cc1,-,-,-,-
CN1CCN(CC(=O)Nc2ccc(C(=O)N3CCCC3)cc2)CC1,-,-,-,-
CC(C)n1cnc2c(NCCO)nc(-c3cccc(N)c3)nc21,-,-,-,-
